Source: PubChem
AHR act: human AHR activation; AHR-responsive luciferase reporter cells, luminescence; activation, % at 5 µM; actives 2.5% (n = 320,000); AID 2796; in the data active = activation above about 47%
Bfl-1 A1 inh: inhibitors of the anti-apoptotic protein A1, read as caspase activation. MEF A1-2A-BIM cells, Caspase-Glo 3/7 luminescence, 3 h; percent of clofoctol response, vehicle zero. caspase activation, % (test concentration not listed). actives 0.066% (n = 330,000). AID 2462;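 active = over half of replicate activation scores above 10%, or exactly half above 10 with the replicate mean above 10; inconclusive = replicate mean below 10 yet half the replicates above 10; inactive = over half of replicates below 10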
Mot1-301 SUMO: blocks SUMOylation pathway, rescuing yeast Mot1-301 growth | growth rescue, % at 18.8 µM | actives 1% (n = 320,000) | S. cerevisiae Mot1-301 growth rescue, ATP luminescence, 38.5C; percent above DMSO median, 100 means doubled;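 active = every valid replicate shows activation above 250% relative to neutral control wells; inactive = the rest, any valid replicate at or below 250%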
VLA-4 inh: inhibition in a human VLA-4 binding assay; P13612; VLA-4 expressing cells, ligand binding flow cytometry; inhibition, % (about 7 µM as worked out from the volumes in the protocol); actives 0.2% (n = 330,000); AID 2557; in the data active = inhibition above about 50%
ALR H2O2 inh: human ALR oxidase inhibition via reduced H2O2; actives 3.8% (n = 290,000); purified ALR, DTT oxidation, H2O2 HRP-luminol luminescence; inhibition, % (test concentration not listed);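 active = mean replicate inhibition above about 79%, with every replicate also reaching it, limit read from the data; inconclusive = only one of the two criteria met; inactive = mean below limit and not every replicate reaching it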
Efflux pump inh: blocks antifungal efflux pumps in multiplex yeast assay | S. cerevisiae Candida pump triplex, Nile Red efflux | inhibition, % at 10 µM | actives 0.44% (n = 330,000);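 active = plate passing quality check with inhibition over a set limit, or well fluorescence over plate mean plus 4 SD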;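 also: Nile Red retained in pooled yeast measured as flow cytometry median fluorescence; higher means more Nile Red kept so more efflux inhibition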
Large screens that a line does not name were inactive. Compounds with a hit are over-represented: about 7.2% of the library has one in this group of screens.

S=C(Nc1ccccc1)N1CCC(C2CCN(C(=S)Nc3ccccc3)CC2)CC1	none
N#C/C(=C\c1ccc(-c2ccccc2C(=O)O)o1)c1nc2ccccc2[nH]1	none
CCCCCC/C=N/Nc1nnc(Cc2ccccc2)c(=O)[nH]1	none (no result: ALR H2O2 inh)
CC(/C=N/n1cnnc1)=C\c1ccco1	none (no result: ALR H2O2 inh)
C=CCn1c(O)c(N=NC(=O)CNC(=O)Cc2ccccc2)c2ccccc21	AHR act 53.2
CN(C)S(=O)(=O)Nc1ccc2c(c1)Cc1ccccc1-2	none
CCOC(=O)c1c(C)[nH]c(C(=O)N/N=C/c2cccc(OC)c2)c1C	none
COc1ccc2[nH]c3c(N4CCN(Cc5ccc6c(c5)OCO6)CC4)ncnc3c2c1	ALR H2O2 inh 97
CN1C(=O)C(C)(C)c2cc(S(=O)(=O)NCC(=O)NCc3ccccc3)ccc21	none
CN(C)c1cc2c(cc1NS(=O)(=O)c1ccccc1)n(C)c(=O)n2C	none
CCc1c(C(=O)Nc2ccc(OC)cc2)[nH]c(C)c1C(C)=O	none
CCCS(=O)(=O)n1nc(-c2ccc(OC)cc2OC)cc1N	AHR act 62
Cc1ccc(NC(=O)COC(=O)CCc2ccccc2)c(Cl)c1	none
C=CCN(c1ccccc1)S(=O)(=O)c1cc2c(cc1C)N(C)CCO2	ALR H2O2 inh 97
CCN(CC)c1ccc(/C=N/NC(=S)NCc2ccccc2)cc1	none
CCN(CC)CCn1c(SCC(=O)NCc2ccccc2)nc2c(sc3ccccc32)c1=O	ALR H2O2 inh 96.5
COc1ccc(-c2oc3cc(O)c(OC)c(O)c3c(=O)c2OC)cc1	none
Cc1sc(NC(=O)CSc2nnc(C)c(=O)[nH]2)c(C#N)c1C	ALR H2O2 inh 98.4
CCC(=O)N1CCN=C1SCc1c(F)cccc1Cl	ALR H2O2 inh 99
CCOC(=O)COc1c(Br)cc(/C=C2\SC(=O)N(CC(=O)N3CCCC3)C2=O)cc1OC	none (no result: ALR H2O2 inh)
CCOC(=O)c1c(NC(=O)/C=C/C(=O)O)sc(C)c1-c1ccc(C)c(C)c1	ALR H2O2 inh 98
O=C(CN1C(=O)C2CC=CCC2C1=O)Nc1ccc(S(=O)(=O)N2CCOCC2)cc1 (centres undefined)	Mot1-301 SUMO 297
COc1ccc(OCC(=O)N/N=C/C(C)=C/c2ccco2)c(Br)c1	none
O=C(CSc1nc(=O)n(CCCN2CCOCC2)c2c1CCCC2)Nc1cccc([N+](=O)[O-])c1	none
CN(C)c1ccc(C(=O)/C=C/c2ccc(Br)cc2)cc1	none
CCOc1ccccc1N=c1oc2cc(O)ccc2cc1C(=O)NCC1CCCO1 (centres undefined)	ALR H2O2 inh 98
CC(C)(CNc1ccc(S(=O)(=O)C(F)(F)F)cc1[N+](=O)[O-])N1CCOCC1	none
CCN(CC)c1ccc(NC(=O)COC(=O)c2ccc3ccccc3n2)cc1	ALR H2O2 inh 98.9
C/C(=N\NC(=O)C(O)(c1ccccc1)c1ccccc1)c1ccc(NC(=O)CCCC(=O)O)cc1	none (no result: AHR act)
N=C(N)SCc1ccc(Cl)cc1Cl	ALR H2O2 inh 99.1
CN1CCN(/N=C/c2nc(-c3ccc(Cl)cc3)n3ccccc23)CC1	AHR act 48
COc1cccc(NC(=O)[C@@H]2CCCN2C(=O)C2CCN(S(=O)(=O)c3ccc(C)cc3)CC2)c1	none
O=C(Cn1nnc2ccccc2c1=O)N[C@@H](Cc1ccccc1)C(=O)O	none
COc1ccc(-c2cc(=O)[nH]c(N3CCN(Cc4ccccc4)CC3)n2)cc1	none
Cc1cc2cc(CNC(=O)C3CCCC3)ccc2n1C	ALR H2O2 inh 97
CCn1c2ccccc2c2cc(NC(=O)COC(=O)c3cc(Cl)c(N)cc3OC)ccc21	AHR act 73
COCCCN(Cc1ccco1)C(=O)c1cc2c(s1)-c1ccc(Cl)cc1S(=O)(=O)C2	none
O=[N+]([O-])c1cc([N+](=O)[O-])c(Oc2c(F)ccc(F)c2F)cc1NN1CCCCC1	ALR H2O2 inh 96
NC(=NCc1ccccc1)NC(=O)c1nc(Cl)c(N)nc1N	AHR act 69
CCOC(=O)c1[nH]c2cc3c(cc2c1NC(=O)CN1CCC2(CC1)OCCO2)OCO3	AHR act 62
COc1cnc(SCc2ccc(Cl)cc2Cl)nc1Cl	ALR H2O2 inh 98.1
O=C(Nc1ccc(Nc2ccccc2)cc1)C(Cl)(Cl)Cl	ALR H2O2 inh 95.0
CC(=O)NCCc1nc2cc(NS(=O)(=O)c3ccccc3)ccc2n1C	none
Cc1cc(C(=O)O)cc(Br)c1N	Mot1-301 SUMO 326
Cc1ccc(S(=O)(=O)NCCC(=O)NC2CCCCCC2)cc1C	none (no result: ALR H2O2 inh)
CN(C)c1ccc(/C=N/Nc2cccc(C(=O)O)c2)cc1	ALR H2O2 inh 98.6
CC(C)NC(=O)CC1(C(=O)NCc2ccc(Cl)cc2)CCCC1	Mot1-301 SUMO 302
O=C(Nc1ccccc1)n1ccc(-c2ccc(-n3ccnc3)cc2)n1	AHR act 83
COc1ccc(Nc2ccccc2N)cc1	ALR H2O2 inh 98.4
O=S(=O)(/C=C/c1ccccc1)Nc1ccc(N2CCOCC2)cc1	ALR H2O2 inh 95
COc1ccc(N=c2oc3cc(O)ccc3cc2C(=O)NCC2CCCO2)cc1 (centres undefined)	none
Cc1cccc(-c2nc(CS(=O)CC(=O)NCCCSC3CCCCC3)c(C)o2)c1 (centres undefined)	none
COc1cnc(-c2ccccn2)nc1Oc1ccc(Cl)c2ccccc12	none (no result: Mot1-301 SUMO)
COc1ccc(CNC(=O)CCS(=O)(=O)c2ccc3c(c2)NC(=O)CS3)cc1	none
CCC1(C(=O)OC)CCc2c(cc(OC)c3ccccc23)C1=O (centres undefined)	AHR act 54.3 (no result: ALR H2O2 inh)
N#Cc1c(Cl)nc2c(c1C#N)CCCC2	ALR H2O2 inh 97.2
COc1ccccc1-n1c(CCC(=O)O)ccc1-c1ccccc1	ALR H2O2 inh 90
O=C(CN(C(=O)C1CSC(=O)C1)c1cccc(F)c1)NCc1ccc2c(c1)OCO2 (centres undefined)	none (no result: ALR H2O2 inh)
CC(=O)N1CCC(=NNc2nc3ccccc3[nH]2)CC1	AHR act 62.6, ALR H2O2 inh 99.6
COc1ccc(S(=O)(=O)NCC(=O)N(Cc2ccco2)C(C(=O)NC(C)(C)C)C(C)C)cc1 (centres undefined)	none
COc1ccc(S(=O)(=O)Cc2ccc(C(=O)N3CCN(c4cccc(C)c4)C(C)C3)o2)cc1 (centres undefined)	ALR H2O2 inh 93.5
Cc1ccc(CSCC(=O)N2CCN(c3ccc(F)cc3)CC2)cc1	none
Cc1ccc(CCNC(=O)CS(=O)Cc2nc(-c3ccccc3Cl)oc2C)cc1 (centres undefined)	ALR H2O2 inh 99
CN(Cc1ccccn1)C(=O)C1CCC(=O)N(Cc2cccc(F)c2)C1 (centres undefined)	none
Cc1ccc(C(=O)NCCNC(=O)Cc2ccccc2)cn1	none (no result: ALR H2O2 inh)
COc1ccccc1NC(=O)CSc1nc(O)cc(=O)[nH]1	ALR H2O2 inh 98.2
Cc1ccc2nc(SCC(=O)N/N=C/c3ccc(C(=O)O)cc3)cc(C)c2c1	ALR H2O2 inh 97.8
COc1ccc(-c2nc(CN3CCC(C(=O)NCC4CCCO4)CC3)c(C)o2)cc1OC (centres undefined)	none
CC(=O)Nc1ccc(NC(=O)C(C)OC(=O)COc2ccc(Nc3ccccc3)cc2)cc1 (centres undefined)	ALR H2O2 inh 99.3
CCOc1ccc(NC2OCC(O)C(O)C2O)c([N+](=O)[O-])c1 (centres undefined)	none
CCCn1c(NCc2cc(C)ccc2O)nc2ccccc21	none (no result: ALR H2O2 inh)
Cc1ccc(-c2nc(CS(=O)CC(=O)NCc3ccc4c(c3)OCO4)c(C)o2)cc1 (centres undefined)	ALR H2O2 inh 98.8
